Screens (PubChem BioAssay)
TDP1 cell noCPT: qHTS for Inhibitors of human tyrosyl-DNA phosphodiesterase 1 (TDP1): qHTS in cells in absence of CPT | DT40 Tdp1-/- hTDP1 cells, no CPT, ATP luminescence, 48 h | Potency, µM (doses to about 46.2 µM), without a hit: at the highest dose activity change, negative = growth inhibition, actives largely listed as inhibitors | 15% of 420,000 active; further: potency means the concentration at half of the fitted maximal effect; nearly all actives have a fitted effect of over 55% in size
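Compound effects on proliferation are scored in DT40 Tdp1-/-;hTDP1 cells in the absence of CPT. ATP levels (CellTiter-Glo luminescence) are recorded after a ≥48 hr, 37 °C incubation.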
TDP1 inh: qHTS Assay for Inhibitors of Tyrosyl-DNA Phosphodiesterase (TDP1); recombinant TDP1, AlphaScreen DNA substrate cleavage; 0.28% of 350,000 active; Tyrosyl-DNA phosphodiesterase 1 (Homo sapiens), Q9NUW8; Potency, µM (series often up to 130 µM), inactives show at the top dose activity change, negative = inhibition, actives largely listed as inhibitors; AID 485290, 2010; further: potency means the concentration at half of the fitted maximal effect; nearly all actives have a fitted effect of over 40% in size
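Here, a 5' biotin and 3' phosphotyrosine-FITC DNA oligonucleotide reports Tdp1 activity: intact substrate bridges AlphaScreen beads, while cleavage leaves a 3' phosphate and drops signal. All incubations at room temperature.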
CtBP-E1A inh: qHTS Assay for Inhibitors of the CtBP/E1A Interaction. CtBP / adenovirus E1A interaction (AlphaScreen). AlphaScreen GST-E1A/His-CtBP binding, 1536-well; stronger effect = lower value. activity change, % (no concentration beside the values). 0.49% of 340,000 active; in the data active means activity change below about -65%; inconclusive means mostly about -30% to -63%
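AlphaScreen with 125 nM GST-E1A and 125 nM His-CtBP (5X stocks) in Tris pH 8.0, 300 mM NaCl, BSA, Tween 20, TCEP. Compounds preincubated 2 h at 37 deg C, then glutathione donor/nickel acceptor beads added for 1 h at 37 deg C in dark.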
Six1-Eya2 blk: qHTS Assay for Inhibitors of the Six1/Eya2 Interaction; AID 651725, 2012; AlphaScreen GST-Six1/His-Eya2 binding, biochemical; stronger effect = lower value; activity change, % (no concentration beside the values); 0.56% of 360,000 active; Homeobox protein SIX1 (Homo sapiens) + Protein phosphatase EYA2 (Homo sapiens), …; in the data active means activity change below about -65%; inconclusive means mostly about -30% to -63%
Target sequence (O00167 whole entry, looked up): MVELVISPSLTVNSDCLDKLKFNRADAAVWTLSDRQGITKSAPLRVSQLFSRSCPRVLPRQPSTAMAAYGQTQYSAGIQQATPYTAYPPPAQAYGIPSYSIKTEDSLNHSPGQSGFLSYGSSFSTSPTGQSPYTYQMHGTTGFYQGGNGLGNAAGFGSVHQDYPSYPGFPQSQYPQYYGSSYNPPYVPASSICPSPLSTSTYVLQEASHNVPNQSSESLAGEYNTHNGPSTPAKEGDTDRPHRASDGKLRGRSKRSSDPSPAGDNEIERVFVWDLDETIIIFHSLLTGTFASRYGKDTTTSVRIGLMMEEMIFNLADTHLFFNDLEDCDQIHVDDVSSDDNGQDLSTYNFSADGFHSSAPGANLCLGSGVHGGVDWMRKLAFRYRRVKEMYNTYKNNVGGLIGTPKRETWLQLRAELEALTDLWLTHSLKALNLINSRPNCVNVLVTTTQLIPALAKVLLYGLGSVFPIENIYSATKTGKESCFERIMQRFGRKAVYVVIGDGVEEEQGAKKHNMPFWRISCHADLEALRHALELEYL
Target sequence (Q15475 whole entry, looked up): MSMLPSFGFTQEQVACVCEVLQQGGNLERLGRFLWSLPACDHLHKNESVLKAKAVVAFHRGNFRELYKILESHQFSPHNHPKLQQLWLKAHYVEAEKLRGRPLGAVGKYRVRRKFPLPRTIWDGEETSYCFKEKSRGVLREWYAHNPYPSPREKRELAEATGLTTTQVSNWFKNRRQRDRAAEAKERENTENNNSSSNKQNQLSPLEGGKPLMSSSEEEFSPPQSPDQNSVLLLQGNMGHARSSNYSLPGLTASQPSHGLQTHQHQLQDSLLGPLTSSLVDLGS
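AlphaScreen with GST-Six1 and His-Eya2 (5X mix: 250 nM and 500 nM), glutathione donor and nickel acceptor beads; buffer 50 mM Tris pH 8.0, 300 mM NaCl, 1 mM TCEP; 1 h at 37 C in the dark.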
IL1B secr inh: qHTS for Inhibitors of Inflammasome Signaling: IL-1-beta AlphaLISA Primary Screen; THP-1 LPS/ATP IL-1B secretion, AlphaLISA, 16 h; stronger effect = lower value; activity change, % at 57.5 µM; 4.7% of 360,000 active; in the data active means activity change below about -50%; inconclusive means mostly about -30% to -49%
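Secreted IL-1B measured by AlphaLISA bead assay after 16 h compound exposure of THP-1 cells; compounds (final up to 57.5 uM) added 1 h before LPS (250 ng/mL) and ATP (1.25 mM) stimulation; lower signal means less secretion.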
DT40 TDP1 CPT: qHTS for Inhibitors of human tyrosyl-DNA phosphodiesterase 1 (TDP1): qHTS in cells in presence of CPT; chicken DT40 Tdp1-/-;hTDP1 cells + 20 nM CPT, ATP luminescence, 48 h; Potency, µM (titrated, usually from 46.2 µM), inactives show at the top dose activity change, negative = growth inhibition, hits mostly inhibitors; 12% of 420,000 active; further: potency means the concentration at half of the fitted maximal effect; nearly all actives have a fitted effect of over 55% in size
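Cell growth measured by CellTiter-Glo luminescence after a minimum 48 h, 37 C compound exposure with 20 nM CPT in Tdp1-knockout DT40 cells stably expressing hTDP1, seeded 400/well; qHTS titration format.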
* = called active by the depositor; u = inconclusive; x = not tested or not shown; [ ] = another dose, or the depositor's remark. Shown are actives, neighbours in structure and some others; about 18% of the full set was active somewhere. Unless noted, the call rests on the fitted dose curve; in most records, active means well fitted curve in the direction sought with a large enough effect; inconclusive means small, poorly fitted or top-dose-only effect, or another doubt; inactive means no such curve, though single readings can be large; an effect the other way counts as inactive or inconclusive. On the % scale 0 is the no-effect control and ±100 the full control effect.

SMILES	TDP1 cell noCPT	TDP1 inh	CtBP-E1A inh	Six1-Eya2 blk	IL1B secr inh	DT40 TDP1 CPT
Cc1cc(C)c(NC(=O)Nc2ccc3snnc3c2)c(C)c1	18µM*	3%	x	x	x	u
O=C(Nc1cccc2ccccc12)c1ccc(OC(=S)N2CCOCC2)cc1	23µM*	7%	51	15	7	23µM*
COc1ccc(-c2c([C@H]3[C@H]4C=CC[C@@H](C)[C@@H]4C(=O)N3Cc3ccccc3)ccc3ccccc23)cc1	10µM*	4%	-15	-18	-10	10µM*
Cc1ccc(C)c(NC(=O)Cn2cc(C(=O)c3ccncc3)c(=O)c3cc(F)ccc32)c1	-3%	2%	x	x	x	-9%
Cc1cc(S(=O)(=O)Nc2noc3ccccc23)ccc1F	13%	x	-18	6	-2	2%
Cc1ccc(-c2nc3scc(CCNS(=O)(=O)c4ccc(C)c(C)c4)n3n2)cc1	21µM*	0%	x	x	x	u
O=C(COc1ccccc1F)Nc1ccc2nc(SCC(=O)N3CCc4ccccc43)sc2c1	5.2µM*	5%	x	x	x	7.3µM*
Cc1cccc(NC(=O)C(=O)NCCCN2CCOCC2)c1	-15%	1%	-1	0	-8	-7%
CCOC(=O)CCCNC(=O)c1cncc(Br)c1	3%	1%	-1	4	1	16%
Nn1c(SCC(=O)NC2CCCCCC2)nnc1C(F)(F)F	-14%	0%	1	9	-11	-2%
O=C(CSc1nc(-c2cccs2)nc2cc(=O)[nH]n12)Nc1ccccc1	0%	-5%	x	x	x	2%
Cc1ccccc1OCCN1C(=O)C(=O)c2cccc(C)c21	0.92µM*	5%	-3	-1	-13	1.3µM*
COc1ccc(C=C2C(=O)OC(C)(C)OC2=O)cc1OC	-10%	-6%	x	-3	-1	-1%
CN(C)S(=O)(=O)c1cccc(C(=O)Nc2cc(Cl)cc(Cl)c2)c1	18µM*	-4%	0	1	u	u
COC(=O)c1[nH]c2c(c1C)C(=O)CC(c1cc(OC)ccc1OC)C2 (stereo not given)	2.9µM*	-1%	3	-6	41	3.3µM*
Clc1nc2c(-c3ccccc3)nnn2c2ccccc12	3.3µM*	-5%	x	1	-84*	2.6µM*
O=C(Nc1ccc(F)cc1)c1cncs1	-6%	x	-9	-6	18	10%
Cc1cc(CN2CCN(CCC#N)CC2)c(O)c(C2(C)CCCCC2)c1	21µM*	2%	-8	-11	-2	16µM*
CCOC(=O)C1CCCN(Cc2nc(N)nc(Nc3ccccc3)n2)C1 (stereo not given)	18µM*	9%	-11	-13	5	u
COc1cccc(NC(=O)C2C3CC4OC(=O)C2C4C3)c1 (stereo not given)	-12%	1%	4	10	-3	17%
Cc1oc(-c2ccc(Cl)cc2)nc1CS(=O)CC(=O)NCCN1CCCCCC1 (stereo not given)	u	4%	x	-3	-25	-25%
